Hit rate of the full screen: of about 69,000 compounds, about 8,600 (12%) showed an effect of 50% or more. What follows is part of a selection rich in strong results, with near analogues and random picks from the rest.

The test system of this assay is Plasmodium berghei. The assay is described as follows: Screen against P. berghei liver stage (PbLuc), transformed with Luciferase, at 10uM. Format: functional, HepG2. Particulars: tested at 10 uM.
For `Cc1noc([C@@H]2CC[C@@H]3[C@@H](CCN3S(=O)(=O)c3cccnc3)O2)n1`, the INHIBITION was -2.53%.
The value for `O=C(CSc1nc2n[nH]cc2c(=O)n1-c1ccccc1)N1CCOCC1` was 13.9%.
Next, `CN1CC[C@H](N(Cc2ccccc2)Cc2ccccc2)C[C@H](O)C1`: 32.1%; `CCc1cc(N2CCC(n3cc(C(=O)NC4CC4)nn3)CC2)ncn1`: 89.3%.
The value for `CCN(CC)C(CNCc1cc(F)cc(F)c1)c1ccco1` (stereo not given) was 34.1%; that for `CNc1ccnc(NCCC(=O)Nc2ccccc2OC)n1` was 49.7%.
Regarding `Cc1ccc(CC(=O)N(CC2CN(C)CCO2)c2nccs2)cn1` (stereo not given), the INHIBITION is 11.9%.
Regarding `O=C(c1cn(-c2cccc(Cl)c2F)nn1)N1CCCSCC1`, the INHIBITION came to -134%.
Next, `Cc1ccnc(OC[C@@]23CCO[C@@H]2CCN(S(C)(=O)=O)C3)n1`: 57.1%.
Next, `CC(C)c1nn(C)c(N(C)C)c1CNC(C)c1ccc2c(c1)OCO2` (stereo not given): 22.3%.
Next, `CCOCC(O)CN1CCN(C(=O)Cc2ccccc2Cl)CC1` (stereo not given): 25.6%; `CC(CCNC(=O)N1CCC1)N(C)C(=O)OC(C)(C)C` (stereo not given): 8.18%; `Cc1c(CN2CCCC(O)C2)[nH]c2ccc(F)cc12` (stereo not given): 16.5%.
Take `CCOc1cc(=O)n2c(c1C(=O)OCc1ccc(C)cc1)CCCC2`: the INHIBITION is 32.2%.
Next, `Cn1cc(C(=O)NCc2cn3c(n2)CN(CC2CCOC2)CC3)cn1` (stereo not given): -11.6%; `Cc1ncncc1C(=O)N1CCCC(n2ccnc2C)C1` (stereo not given): -20.1%; `CN(CCCc1cnn(C)c1)Cc1cc2n(n1)CCCNC2`: 49.4%.
For `O=C1Nc2ccccc2C12CCCN(Cc1ccc3c(c1)OCCO3)C2` (stereo not given), the INHIBITION came to 43.3%.
Consider `CCCC(=O)N1CCC(c2cc3cccnc3c(O)n2)CC1`, for which the INHIBITION is recorded as 1.62%.
Next, `CNC(=O)Cc1ccc(NC(=O)NC2(c3cccc(F)c3)CC2)cc1`: 9%; `Cc1cnc2c(S(=O)(=O)NCC3CCOC3)cccc2c1` (stereo not given): 3.15%; `COc1ccc(C2CCCN2c2cnccn2)c(OC)c1` (stereo not given): 31.6%.
The value for `COCc1nn(CC2CC2)c2c1CN(Cc1cccs1)CC2` was -97.2%.
Next, `COc1ccc(NC(=O)c2cccc(CN3CCCC3C)c2)cc1OC` (stereo not given): 42.6%; `CC(CCc1ccccc1F)C(=O)NS(C)(=O)=O` (stereo not given): 12.9%.
With `CN1CCC(N(C)C(=O)CCc2ccc(F)c(F)c2)C1=O` (stereo not given), the INHIBITION was 17.9%.
Next, `Cc1ccc(Sc2ccc(CN3CCC4(CC3)NCCNC4=O)o2)cc1`: 66.1%; `CC(=O)Nc1nc(C(=O)N2CCCC2c2ccc(Br)cc2)cs1` (stereo not given): 26.4%; `CC(C)C[C@@H](N)C(=O)N(C)Cc1csc(C(C)C)n1`: -40.5%.
Next, `CCc1nc(CN2CCCN(C(=O)c3ccccc3)CC2)cs1`: -155%; `Cc1nn(Cc2ccc(C(=O)NC3CCS(=O)(=O)C3)cc2)c(C)c1Br` (stereo not given): 7.3%.
As for `COc1cccc(CC(=O)NCCc2nnc3n2CCCCC3)c1`, the INHIBITION came to -11.3%.
The value for `CC1(C(=O)N2CCOCC2)CN(Cc2ncc[nH]2)CCO1` (stereo not given) was 27.8%.
Next, `CC(CCc1ccccc1)N1CCC(C(=O)Nc2ccccn2)CC1` (stereo not given): -6.46%; `COCC[C@]1(O)CCN(CC(=O)NCc2ccccn2)C[C@H]1C`: 25.4%; `O=C(c1cncc(NCC2COc3ccccc3C2)n1)N1CCCCC1` (stereo not given): 0.348%.
Next, `CN(C)S(=O)(=O)NC1CCCc2c1cnn2-c1ccc(C(C)(C)C)cc1` (stereo not given): 58.8%; `Cc1csc(NC(=O)c2cnc(C3CCCN(C)C3)cn2)n1` (stereo not given): 71.3%.
Regarding `Fc1ccc(-c2cnc(CN3CCOC(Cn4cccn4)C3)o2)cc1` (stereo not given), the INHIBITION came to -21.8%.
Next, `CCOC(=O)Cn1c(=O)c(OCC)nc2cnccc21`: 42.6%; `CNS(=O)(=O)CCCn1nnc(-c2ccc(F)c(C)c2)n1`: -6.51%.
Next, `CC(C)c1n[nH]c(C(=O)Nc2ccncc2)c1Br`: 77.6%.
As to `c1cc(CO[C@@H]2CC[C@H]3[C@H]2OCCN3Cc2ccoc2)ccn1`, the INHIBITION is given as 55.7%.
Next, `Cc1ccc(NC(=O)C2CSCN2C(=O)c2cccnc2)c(C)c1` (stereo not given): 0.8%.
The value for `CCC(=O)Nc1nnc2n(Cc3cccc(OC)c3)[nH]c(C)c1-2` was -31%; that for `CCCC(O)CN1CCC(=O)N(Cc2ccccc2)Cc2ccccc21` (stereo not given) was -30%; that for `CCn1ccc2ccc(CN3CCCC3c3nc(C(C)C)no3)cc21` (stereo not given) was 61.2%.
Next, `Cc1noc(C(C)N2CCN(CCN3CCCC3=O)CC2)n1` (stereo not given): -29.1%; `CC(C)CCNC(=O)c1ccc(Cl)c(NS(C)(=O)=O)c1`: 54.4%; `Cc1noc(C)c1CN1CCC2(CC1)C(c1ccccc1)CC(=O)N2C` (stereo not given): 42.1%.
As to `Cc1nc(O)cc(C2CCN(Cc3ccc(F)c(F)c3)C2)n1` (stereo not given), the INHIBITION is 30.8%.
With `Cc1ncsc1C(=O)N1CC[C@@]2(O)CCN(C(=O)N3CCCC3)C[C@H]2C1`, the INHIBITION is 65.7%.
As to `CC(NC(=O)NCCC(=O)OC(C)(C)C)c1nncn1C` (stereo not given), the INHIBITION is recorded as 25.4%.
The value for `Cc1nnc(SCC(=O)Nc2csc3nc(=O)c(C)nn23)s1` was 36.3%.
The value for `Cc1ccc(N2CCC3(CCN(Cc4csc(C)n4)C3=O)C2)nn1` (stereo not given) was 47.5%.
The value for `COC(=O)c1ccc(S(=O)(=O)NCc2cccnc2N(C)C)cc1` was 52.7%; that for `CC1CN(S(=O)(=O)c2ccc(C(=O)NCC(F)F)cc2)CCCO1` (stereo not given) was 49.2%; that for `COc1cccc(N2CCN(Cc3cc(C)cc(F)c3)CC2=O)c1` was 11.3%.
Turning to `COCCn1nc(C(=O)N2CCOCC2C)ccc1=O` (stereo not given), the INHIBITION is 47.6%.
The value for `c1cncc(-c2noc(CN3CCOC(Cn4cccn4)C3)n2)c1` (stereo not given) was 16.1%; that for `COCC(C)NC(=O)c1cc(C)n(-c2cccc(OC)c2)c1C` (stereo not given) was 35.9%.
Next, `c1cncc(N2CCC3(CCCN(c4ccncc4)C3)CC2)c1`: -29%; `Cc1cc(=O)n2nc(-c3cccs3)nc2n1CC(=O)NC(C)C`: 67.3%.
As for `COc1ccc(-n2cc3[nH]c(=O)n(Cc4cccc(F)c4)n3c2=O)cc1`, the INHIBITION is reported as -67%.
Next, `O=C(Nc1ccc(-n2ccc(C(=O)O)n2)cc1)c1ccccc1`: 39.5%; `CCCn1ccnc1CN1CCCC1c1ccccn1` (stereo not given): 56.7%.
In the case of `Fc1cnc(N2CCCn3c(nnc3Cn3ccnc3)C2)nc1`, the INHIBITION is -68%.
Next, `CC(C)NC(=O)CC(C)NCc1cc(Cl)ccc1F` (stereo not given): 27.6%; `Cc1cc(NC(=O)CNC2CCc3ncnn3C2)on1` (stereo not given): 6.67%.
The value for `O=C(CCN1CCCC1c1cccc2c1OCCO2)N1CCCCC1` (stereo not given) was 40.6%.
Next, `CSC(C)C(=O)N1CCCN(Cc2nccn2C)CC1` (stereo not given): -5.25%.
For the molecule `FC(F)C(F)(F)COCc1ncnn1-c1ccc2c(c1)OCO2`, the INHIBITION is on record as -98.6%.
The value for `Cc1noc([C@]23COC[C@H]2CN(C(=O)Cc2ccsc2)C3)n1` was 38.5%; that for `COc1ncc(CN(CCCN2CCOCC2)Cc2ccc(C)o2)cn1` was 30.4%; that for `COc1ccc(C[C@H]2CN(C(=O)C3CC3)CC[C@H]2OC)cc1` was 11.2%.
For `CCOc1cccc(CNC(=O)c2cnn(CC)c2C(F)(F)F)c1`, the INHIBITION was -15.3%.
Next, `COc1ccc([C@@H](C)n2ccnc2-c2cc3n(n2)CCCNC3)cc1`: 15%; `CC(=O)N1N=C(c2ccco2)OC1C(=O)N(C)CCc1ccccc1` (stereo not given): 24.3%.
The value for `Cn1cc(NC(=O)C2CC(c3ccccc3)C2)ccc1=O` (stereo not given) was -5.1%; that for `Cc1cnn(C2CN(CC(=O)N(C)Cc3cccs3)C2)c1` was 52.2%.
Next, `COCCN1C(=O)[C@]2(CC[C@@H]3CN(C(=O)NCC(C)C)C[C@@H]32)N=C1C`: 18.1%; `O=C(c1ccccc1)N1CCS(=O)(=O)[C@@H]2CCNCC[C@@H]21`: 38.2%.
Turning to `CN(CC(=O)NS(=O)(=O)c1cccs1)Cc1ccccc1`, the INHIBITION is reported as 32%.
The value for `Cn1cc(CCNCC2CNc3ccnn3C2)cn1` (stereo not given) was 71.4%.
Next, `CCOc1ccc(C(=O)CCC(=O)NCc2csc(N)n2)cc1C`: 56.1%.
Next, `COCC(C)NCc1ccc2[nH]c(C)c(C)c2c1` (stereo not given): 2.9%; `CN(Cc1nnc(C2CC2)n1C)C1CCN(Cc2ccccc2F)C1` (stereo not given): -3.19%.
Turning to `COc1ncnc2c1CCN(Cc1cccc(C)n1)CC2`, the INHIBITION is on record as 10.7%.
Next, `COC[C@]1(O)CCN(C2CCN(c3ccc(F)c(F)c3)CC2)CC1(C)C`: 39.4%; `NC(=O)C1CCN(C(=O)NC(Cc2ccccc2)C(F)(F)F)CC1` (stereo not given): -82.2%.
The value for `Cc1c(CN2CCC(C(=O)O)(n3ccnc3)CC2)oc2ccccc12` was 15.1%; that for `CC(C)N1C(=O)CN(CCCO)CC1(C)C` was -23%; that for `CSc1cccc(CN(C)C(=O)CN2CCN(c3ncccn3)CC2)c1` was 10.6%.
Next, `Cc1ccsc1CN1C[C@@H]2COC[C@]2(CNC(=O)c2ccco2)C1`: 63.7%; `COC(=O)c1ccc2c(c1)CCCN2S(=O)(=O)c1cn(C)c(C)n1`: 2.25%.
Regarding `N#Cc1cccnc1OC1CCN(C(=O)c2cc(C3CC3)on2)CC1`, the INHIBITION is 34.3%.
Next, `CCC/C=C/c1ccc(CN2CCCC2)cn1`: -4.51%; `O=C(NCCn1nc2ccccn2c1=O)c1sccc1-c1ccccc1`: -20.53%; `COCCOc1ccc(CNCC2CNc3cc(C)nn3C2)cn1` (stereo not given): 25.995%.
Next, `Cc1cnn(CC2CCCCN2C(=O)c2ccc(N(C)C)nc2)c1` (stereo not given): -4.16%; `CCn1ccnc1CN1CCCN(C(=O)c2cccn2C)CC1`: 56.6%.
Next, `OC1(CN(Cc2cccnc2)C2CCCCC2)CNCCOC1` (stereo not given): 41.8%; `O=C(NCC1CC1)Nc1ccc(OCC(F)(F)F)nc1`: 23.73%; `Cc1cc(CN2CC[C@H]3C[C@H](c4nc(C5CC5)cs4)O[C@@H]3C2)no1`: 74.7%.
Consider `CCCN1CCC(c2nc3ccc(NCc4cccnc4)cn3n2)CC1`, for which the INHIBITION stood at 52.1%.
The value for `O=C(CSC1CCc2ccccc2NC1=O)Nc1ccc(CCO)cc1` (stereo not given) was -10.8%; that for `c1cnc(N2C[C@H]3CCN(CC4CC4)C[C@H]3C2)cn1` was 58.4%; that for `O=C(O)c1ccc2c(CN3CCCC3)c[nH]c2c1` was 42.3%.
On to `Cc1ccc(NC2CCN(C(=O)Cc3c(C)nn(C)c3C)CC2)nn1`, for which the INHIBITION is -3.547%.
The value for `CN(CCO)CC1COCCN1C(=O)CCC1CCCC1` (stereo not given) was 39.3%.

For the origin of these results see ChEMBL document CHEMBL4513216, “Probing the Open Global Health Chemical Diversity Library for Multistage-Active Starting Points for Next-Generation Antimalarials” (ACS Infect Dis, 2020).
